Bioassay records: PubChem, several laboratories
Rows were chosen to be rich in hits. Some 1.6% of all compounds tested hit in one or more screens of this group.
PABP FP inh: blocks human PABP binding to poly(A) RNA; calls only at 35 µM; fluorescence polarization; actives 1% (n = 290,000); AID 2014; P11940;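 also: calls also rest on retests at 20 µM and on dose response follow-up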
MLLE-PAM2 inh: blocks PAM2 peptide binding to the PABP1 MLLE domain | actives 0.36% (n = 360,000) | GST-MLLE / FITC-PAM2 fluorescence polarization | inhibition, % at 20 µM | P11940 | AID 588489; in the data active = inhibition above about 35%, passing the limit was not always enough;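 also: plate controls were DMSO wells with GST-MLLE for no effect and wells lacking GST-MLLE protein for full effect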
eIF4E 4G PPI: blocks eIF4E binding to eIF4G; actives 0.37% (n = 220,000); AID 782; inhibition, % at 21.7 µM; TR-FRET eIF4E-eIF4GI(517-606) binding, 2 h;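 active = inhibition above about 30%, limit read from the data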;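 also: 0% = full FRET control wells and 100% = background wells lacking eIF4GI fragment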
eIF4H FP inh: inhibitors of RNA binding by human eIF4H; Q15056; eIF4H fluorescence polarization binding assay; inhibition, % at 35 µM; actives 0.94% (n = 290,000);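 also: calls also rest on retests at 20 µM and on dose response follow-up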
PERK inh: blocks human PERK kinase; inhibition, % at 5.6 µM; AID 1416; CHO PERK-DD fusion, SEAP luminescence translation reporter; actives 0.17% (n = 220,000);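 active = inhibition above the mean inhibition of all tested compounds plus 3 SD, set separately per screening campaign, cut at about 2.9% in these data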;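 also: PERK kinase domain activated by AP20187 dimerizer at 100 nM; 0% = DMSO with dimerizer and 100% = rapamycin at 8.4 µM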
Target sequence (Q9NZJ5 whole entry, looked up, the tested form may be a part): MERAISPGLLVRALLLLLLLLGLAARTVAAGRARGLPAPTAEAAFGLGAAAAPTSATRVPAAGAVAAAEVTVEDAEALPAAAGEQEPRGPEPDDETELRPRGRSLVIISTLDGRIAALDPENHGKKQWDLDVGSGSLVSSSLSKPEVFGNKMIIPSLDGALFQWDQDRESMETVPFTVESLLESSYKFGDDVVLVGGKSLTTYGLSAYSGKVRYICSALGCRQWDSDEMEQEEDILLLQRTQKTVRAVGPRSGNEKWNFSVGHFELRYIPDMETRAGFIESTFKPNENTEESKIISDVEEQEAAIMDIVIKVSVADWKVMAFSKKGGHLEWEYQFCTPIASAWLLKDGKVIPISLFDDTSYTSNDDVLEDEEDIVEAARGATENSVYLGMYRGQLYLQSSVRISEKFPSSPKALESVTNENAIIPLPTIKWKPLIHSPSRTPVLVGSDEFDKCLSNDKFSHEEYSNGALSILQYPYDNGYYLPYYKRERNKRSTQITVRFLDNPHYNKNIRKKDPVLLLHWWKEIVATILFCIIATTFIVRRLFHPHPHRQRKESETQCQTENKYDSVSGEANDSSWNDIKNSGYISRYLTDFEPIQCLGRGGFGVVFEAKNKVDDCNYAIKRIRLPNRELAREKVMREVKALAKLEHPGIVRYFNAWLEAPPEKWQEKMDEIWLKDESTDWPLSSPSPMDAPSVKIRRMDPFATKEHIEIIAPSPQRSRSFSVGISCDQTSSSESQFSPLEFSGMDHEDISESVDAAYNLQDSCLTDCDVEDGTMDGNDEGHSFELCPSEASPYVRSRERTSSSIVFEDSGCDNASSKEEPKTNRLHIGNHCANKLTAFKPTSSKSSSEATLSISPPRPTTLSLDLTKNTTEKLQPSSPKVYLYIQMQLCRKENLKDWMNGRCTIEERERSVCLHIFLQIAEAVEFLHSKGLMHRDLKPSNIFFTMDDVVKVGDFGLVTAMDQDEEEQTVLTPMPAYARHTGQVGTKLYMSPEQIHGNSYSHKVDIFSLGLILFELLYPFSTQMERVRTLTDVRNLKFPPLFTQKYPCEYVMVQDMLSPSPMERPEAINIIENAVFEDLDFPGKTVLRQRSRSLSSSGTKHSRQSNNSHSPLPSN
Numbers without * were called inactive; [ ] = remark or other dose. Unless noted, no rule for the calls is given here.

For COc1ccc2c3c(ccc2c1)C(=O)/C(=C/O)CC3 the results were MLLE-PAM2 inh 43.4*.
`COc1ccc(COn2nnc3ccc(S(=O)(=O)N4CCOCC4)cc32)cc1F` gave MLLE-PAM2 inh 7.9.
CC1=NN(C(=O)c2ccccc2-n2cccc2)C(O)(C(F)(F)F)C1 (centres undefined) was read as PABP FP inh active, MLLE-PAM2 inh -8.2, eIF4E 4G PPI -0.1, eIF4H FP inh 54.5* and PERK inh 2.6.
Cc1ccc(C2CC(=O)c3cnc(N4CCc5ccccc5C4)nc3C2)cc1 (centres undefined) was read as PABP FP inh inactive, MLLE-PAM2 inh 0.7, eIF4E 4G PPI 5.1, eIF4H FP inh -4.3 and PERK inh 0.2.
Cc1ccc2nc3c(cc(S(=O)(=O)c4ccccc4)c(=N)n3Cc3ccco3)c(=O)n2c1 was read as PABP FP inh inactive, MLLE-PAM2 inh -10.9, eIF4E 4G PPI 15.8, eIF4H FP inh 70.4 and PERK inh 0.3.
For COc1ccc(CCNC(=O)C(=O)NCC2OCCN2S(=O)(=O)c2ccc(Cl)cc2)cc1OC (centres undefined) the results were PABP FP inh inactive, MLLE-PAM2 inh -7.4 and eIF4H FP inh -6.4.
Cc1ccc(S(=O)(=O)N2CCN(CCOc3ccccc3)CC2)cc1 was read as MLLE-PAM2 inh -5.7.
`O=C(Nc1ccc2nc(-c3ccco3)[nH]c2c1)c1ccco1` gave PABP FP inh active, MLLE-PAM2 inh 11.7, eIF4E 4G PPI 8.3, eIF4H FP inh 60.7 and PERK inh 0.0.
CC(NC(=O)c1ccc(OC2CCN(S(=O)(=O)N(C)C)CC2)cc1)C1CC1 (centres undefined) was read as PABP FP inh inactive, MLLE-PAM2 inh 0.7, eIF4E 4G PPI 2.5, eIF4H FP inh -1.8 and PERK inh -0.1.
For Cc1ccc(NC(=O)c2c3c(nc4ccccc24)CCC3)cc1S(=O)(=O)N(C)C the results were PABP FP inh inactive, MLLE-PAM2 inh -19.2, eIF4E 4G PPI 22.3, eIF4H FP inh 72.1* and PERK inh 0.0.
For O=C(O)C1Sc2[nH]c(=O)sc2C2c3cc(Br)ccc3OC(=O)C12 (centres undefined) the results were PABP FP inh inconclusive, MLLE-PAM2 inh 17.9, eIF4E 4G PPI -2.9, eIF4H FP inh inconclusive and PERK inh 0.7.
O=C(COc1ccc(Cl)cc1Cl)Nn1c(=S)[nH]c2ncccc2c1=O was read as PABP FP inh inactive, MLLE-PAM2 inh 46.3*, eIF4E 4G PPI -0.1, eIF4H FP inh -7.2 and PERK inh 0.9.
CCCCNC(=S)N(C)/N=C/c1ccc(OCc2ccc(C(=O)OC)cc2)c(OC)c1 was read as PABP FP inh active, MLLE-PAM2 inh -8.7, eIF4E 4G PPI 3.2, eIF4H FP inh 2.9 and PERK inh 0.4.
CC1(C(O)(C#CC[N+]2(C)CCCCC2)c2ccccc2)CCCC1 (centres undefined) was read as PABP FP inh active, MLLE-PAM2 inh -123.1, eIF4E 4G PPI 3.3, eIF4H FP inh 6.9 and PERK inh 0.6.
Screening COc1ccccc1NC(=O)Cn1cnc2c(nnn2-c2ccc(C)cc2)c1=O returned PABP FP inh inactive, MLLE-PAM2 inh -2.2, eIF4E 4G PPI 1.8, eIF4H FP inh -8.1 and PERK inh 0.3.
For CCC(C)N(C(=O)CSc1ccc(NC(C)=O)cc1)C1CCS(=O)(=O)C1 (centres undefined) the results were PABP FP inh inactive, MLLE-PAM2 inh 45.0*, eIF4E 4G PPI 0.8, eIF4H FP inh -16.4 and PERK inh 1.6.
For Cn1c(C(C)(O)C(O)c2ccccc2)nc2ccccc21 (centres undefined) the results were PABP FP inh inactive, eIF4E 4G PPI 87.5*[fluorescence artefact?], eIF4H FP inh -0.1 and PERK inh 0.9.
Cc1ccc(C)c(OCC(=O)Nc2cc(C(=O)O)cc(C(=O)O)c2)c1 was read as PABP FP inh inactive, MLLE-PAM2 inh 4.0, eIF4E 4G PPI 1.6, eIF4H FP inh -6.6 and PERK inh 3.4*.
For CN1CCN(C(=S)NC(=O)c2ccc(S(=O)(=O)N3CCOCC3)cc2)CC1 the results were PABP FP inh inactive, MLLE-PAM2 inh 40.2*, eIF4E 4G PPI -2.2, eIF4H FP inh -6.5 and PERK inh 2.6.
For Cc1ccc(-c2cc(-c3ccccc3)c3c(N)c(S(C)(=O)=O)sc3n2)cc1 the results were PABP FP inh active, MLLE-PAM2 inh 7.9, eIF4E 4G PPI -15.3, eIF4H FP inh 105.0* and PERK inh 0.8.
For Cc1ccc(C(=O)Nc2ccc(N3CCN(C(=O)c4cccs4)CC3)cc2)c(Cl)c1 the results were PABP FP inh inactive, MLLE-PAM2 inh -12.7 and eIF4H FP inh -0.5.
COCCCn1c(=NC(C)=O)c(C#N)cc2c(=O)n3cccc(C)c3nc21 was read as PABP FP inh active, MLLE-PAM2 inh 3.1, eIF4E 4G PPI 6.2, eIF4H FP inh 106.8* and PERK inh 0.6.
For CCCCC[C@H](O)/C=C/[C@H]1C=CC(=O)[C@@H]1C/C=C\CCCC(=O)O the results were PABP FP inh active, eIF4E 4G PPI 8.7, eIF4H FP inh 94.0 and PERK inh 0.8.
For O=C(Cc1ccc2c(c1)CCCC2)Nc1ccccc1Br the results were PABP FP inh inactive, MLLE-PAM2 inh 38.5*, eIF4E 4G PPI -0.9, eIF4H FP inh -8.4 and PERK inh -1.1.
For COc1ccccc1NS(=O)(=O)c1cccc(C(=O)NNC(=O)c2ccc(O)c(Cl)c2)c1 the results were MLLE-PAM2 inh -2.4.
For O=C1CCc2cc(NS(=O)(=O)c3ccccc3)cc3c2N1CC3 the results were MLLE-PAM2 inh 8.5.
CC(=O)Nc1cccc(NC(=O)Nc2ccc(C)c(Cl)c2)c1 was read as PABP FP inh inactive, MLLE-PAM2 inh -11.1, eIF4E 4G PPI 2.2, eIF4H FP inh -7.5 and PERK inh 0.6.
For Cc1ccc(OCC(=O)O/N=C(\N)Cc2ccc([N+](=O)[O-])cc2)cc1C the results were PABP FP inh inactive, MLLE-PAM2 inh 8.2, eIF4E 4G PPI 40.3*, eIF4H FP inh 3.3 and PERK inh 0.4.
Screening CC1CCCN(CCC(=O)c2ccc(Br)cc2)C1 (centres undefined) returned PABP FP inh inactive, MLLE-PAM2 inh 23.9, eIF4E 4G PPI 4.4, eIF4H FP inh -5.4 and PERK inh -0.9.
For CCCCNC(=O)c1cc2c(=O)n3cccc(C)c3nc2n1C the results were PABP FP inh inactive and eIF4H FP inh -12.6.
For Cc1ccc(-c2c3c([nH]c(=S)c2C#N)CCCC3)o1 the results were PABP FP inh active, MLLE-PAM2 inh -42.0, eIF4E 4G PPI 10.9, eIF4H FP inh 55.6* and PERK inh 0.6.
`O=C(NCc1ccc(F)cc1)C1CCN(S(=O)(=O)N2CCOCC2)CC1` gave PABP FP inh inactive, MLLE-PAM2 inh 3.8, eIF4E 4G PPI -1.5, eIF4H FP inh -3.2 and PERK inh 1.3.
For CC(=O)Nc1nc(-c2ccc3c(c2)CCO3)cs1 the results were PABP FP inh inactive, MLLE-PAM2 inh 12.8, eIF4E 4G PPI 0.1, eIF4H FP inh -11.6 and PERK inh 1.3.
Screening O=C(/C=C/c1ccco1)Nc1cccc(NC(=O)/C=C/c2ccco2)n1 returned PABP FP inh inactive, MLLE-PAM2 inh -0.4, eIF4E 4G PPI 4.5, eIF4H FP inh inconclusive and PERK inh 0.0.
